Pf growth 48h = P. falciparum growth inhibition at 48 hours (one generation) | P. falciparum luciferase growth in erythrocytes, 48 h | actives 5.9% (n = 310,000) | Potency, µM (titrated, usually from 28.7 µM), for the others: at the top dose activity change, negative = inhibition, usual class: inhibitors; active means well fitted inhibition curve with a large enough effect; inconclusive means small, poorly fitted or top-dose-only effect, or another doubt; inactive means no such curve, though single readings can be large or run the other way; further: potency means the concentration at half of the fitted maximal effect; on the % scale 0 is the no-effect control and ±100 the full control effect
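Firefly luciferase activity from engineered P. falciparum reports growth; inhibitors lower the luminescent signal. Cultures contained 2% hematocrit erythrocytes at 0.1% final parasitemia.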
Shiga inhibitor = inhibitors of Shiga toxin in Vero cells; Vero cells, Shiga toxin protein synthesis inhibition reporter; actives 9.2% (n = 290,000); inhibition, % at 38.7 µM; in the data active means inhibition mostly above about 28%, no sharp cut-off; inactive means mostly below about 43%; further: 0% is about no effect
Pf growth 96h = P. falciparum growth inhibition at 96 hour, primary screen for plastid delayed-death inhibitors; actives 6.9% (n = 320,000); P. falciparum luciferase reporter growth, 96 h; Potency, µM (series often up to 28.7 µM), for the others: at the top dose activity change, negative = inhibition, usual class: inhibitors; active means well fitted inhibition curve with a large enough effect; inconclusive means small, poorly fitted or top-dose-only effect, or another doubt; inactive means no such curve, though single readings can be large or run the other way; further: potency means the concentration at half of the fitted maximal effect; on the % scale 0 is the no-effect control and ±100 the full control effect
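Cell-based qHTS: luciferase-tagged P. falciparum in erythrocytes (2% hematocrit, 0.05% parasitemia final) incubated with compounds for 96 hours, 37 C, 5% CO2; luciferase detection reagent then added and luminescence measured.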
Cycloheximide cs = counter-screen hit for Shiga toxin inhibitors, cycloheximide; cell reporter, cycloheximide protein synthesis inhibition counterscreen; max response, %; actives 12% (n = 300,000); in the data active means max response mostly above about 13%, no sharp cut-off; inactive means mostly below about 14%; further: read at 38.3 µM for the half of the compounds with a filed dose; 0% is about no effect
SARS PLpro yeast = blocks SARS-CoV papain-like protease in a yeast assay; S. cerevisiae expressing SARS-CoV PLpro, growth rescue; Potency, µM (titrated, usually from 32.9 µM), for the others: at the highest dose activity, positive = growth rescue, most hits filed as activators; actives 0.19% (n = 330,000); further: potency means the concentration at half of the fitted maximal effect; 0% is about no effect; nearly all actives have a fitted effect of over 55% in size
NS1 function inh = blocks influenza NS1 protein function | Potency, µM (titrated, usually from 46.1 µM), inactives show at the top dose activity, positive = more growth | actives 0.4% (n = 270,000) | AID 2326; further: potency means the concentration at half of the fitted maximal effect; actives are rising curves; nearly all actives have a fitted effect of over 50% in size
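In this qHTS, NS1 from influenza A is expressed in budding yeast, where it slows growth. Cells are switched from glucose to 2% galactose medium (pH 6.0, -URA), treated with compound, and growth recovery is read at OD600.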
Active calls of the source: *; i = inactive; ? = inconclusive; / = no result given; + = active, no number; ! = a repeat was not active; [ ] = remark or other dose. Compounds with a hit are over-represented: about 21% of the library has one in this group of screens. Unless noted, the call rests on the fitted dose curve.

SMILES	Pf growth 48h	Shiga inhibitor	Pf growth 96h	Cycloheximide cs	SARS PLpro yeast	NS1 function inh
CCCCNC(=O)c1ccc(NC(=O)CC2SC(N3CCCC3)=NC2=O)cc1 (stereo not drawn)	?	/	?	/	-7%	/
O=C(Nc1ccccc1)c1ccccc1OCc1cccc([N+](=O)[O-])c1	-7%	-12	?	-3	12%	-7%
CC(=O)c1c(C)[nH]c(C(=O)Nc2ccccc2Cl)c1C	58%	46*	51%	19	/	-11%
O=C1CCC/C(=N/NC(=O)C2CCN(S(=O)(=O)c3cccs3)CC2)C1	-1%	-12	-24%	-5	?	6%
O=C(NCc1cccs1)C1CCC(CNS(=O)(=O)c2ccccc2)CC1 (stereo not drawn)	-4%	22	81%	7	0%	/
CCOC(=O)c1[nH]c2ccc(OC)cc2c1NC(=O)c1ccccc1C(=O)O	62%	64*	78%	35*	2%	-1%
C[n+]1ccccc1/C=C1\Sc2ccccc2N1CCO	?	-6	2.1µM*	-3	-1%	-6%
CCCCN=C1NN=C(c2cccc([N+](=O)[O-])c2)CS1	-14%	84*	8%	24*	0%	/
CCC(Oc1cc(Cl)ccc1Cl)C(=O)N1CCC2(CC1)OCCO2 (stereo not drawn)	91%	64*	13%	31*	-1%	-14%
CC(C)c1cc2c(s1)c1cnn(Cc3ccccc3F)c(=O)c1n2C	/	17	/	8	/	/
Cc1ccc(C(=O)N[C@H](C(=O)OCc2nnc(-c3ccccc3)o2)C(C)C)cc1	-29%	24	-17%	26*	-1%	-4%
CCOC(=O)C1=C(CC)Nc2ccccc2N=C1NC(=O)c1ccc(C)c(S(=O)(=O)N2CCOCC2)c1	?	/	10µM*	/	-4%	/
NC1=NC(=O)/C(=C/c2cccc(F)c2)S1	4%	-6	0%	-2	2%	1%
CC[n+]1c(/C=C/c2ccc(N(C)C)cc2)ccc2ccccc21	0.66µM*	+	0.41µM*	24*	-131%	-35%
COC(=O)c1ccc(N2CCOCC2)c(NC(=O)c2cccnc2)c1	15%	-2	-5%	-2	-4%	1%
N#CC(NC(=O)OCc1ccccc1)c1ccccc1 (stereo not drawn)	-8%	/	50%	/	-4%	/
O=C(COc1cccc(C(F)(F)F)c1)NCC(c1ccco1)N1CCCC1 (stereo not drawn)	/	/	/	/	3%	/
CCCC1O[C@@H]2C[C@H]3[C@@H]4CCC5=CC(=O)C=C[C@]5(C)[C@H]4[C@@H](O)C[C@]3(C)[C@]2(C(=O)CO)O1 (stereo partly drawn)	4.1µM*	-10	2.3µM*	-2	3%	-10%
CCOc1ccc(Nc2cc(Nc3ccccc3OCC)nc(C=C(C#N)C#N)n2)cc1	1%	-3	18%	2	0%	1%
COc1ccc(OC)c(Cc2nnc(CCC(=O)NC(C3CC3)C3CC3)o2)c1	12%	59	25%	-2	1%	1%
Nc1ccc(S(=O)(=O)Nc2nccc(/C=C/c3ccccc3F)n2)cc1	-17%	-8	-63%[5.75 µM]	-1	-1%	/
O=C(c1ccco1)N1CCN(C(=O)C2CC(=O)N(c3ccc(Cl)cc3)C2)CC1 (stereo not drawn)	-8%	-2	?	-7	4%	22%
CC12CCC(=O)N1C(C(=O)Nc1cc(Cl)ccc1N1CCCC1)CS2 (stereo not drawn)	?	/	?	/	-7%	/
CC(NC1CCCCC1)C(O)C12CC3CC(CC(C3)C1)C2 (stereo not drawn)	7.4µM*	-21	/	3	-8%	3%
Cc1c(O)ccc2c(-c3ccccc3)cc(=O)oc12	?	23	-13%	-4	-1%	9%
SMILES	Pf growth 48h	Shiga inhibitor	Pf growth 96h	Cycloheximide cs	SARS PLpro yeast	NS1 function inh
O=S(=O)(Cc1ccc(Cl)cc1)c1ncc(CO)n1Cc1ccccc1	-16%	-23	-12%	-2	0%	-7%
COc1cccc(C2CC(c3cccc(OC)c3)n3nc(N)nc3N2)c1 (stereo not drawn)	2%	3	12µM*	-1	2%	7%
CC(=O)c1cccc(N=c2scc(-c3ccc(S(=O)(=O)N4CCOCC4)cc3)n2CCO)c1	5.2µM*	-3	4.7µM*	3	9%	-15%
CCOc1nc(C)ccc1-c1noc(-c2ccccc2OC)n1	79%	39	0%	24*	3%	-8%
COc1ccc(S(=O)(=O)N(C)C[C@H]2Oc3ccc(NC(=O)Nc4ccc5c(c4)OCO5)cc3C(=O)N([C@H](C)CO)C[C@@H]2C)cc1	/	/	/	/	6%	/
COc1cccc(CNS(=O)(=O)c2ccc3c(c2)CCN3C(=O)C2CC2)c1	-14%	-5	?	3	-3%	/
COc1ccc(-c2cc(C(F)(F)F)nc(N3CCN(C)CC3)n2)cc1OC	?	12	5.2µM*	-3	-5%	-2%
O=C(CSc1nc2ccccc2c(=O)n1Cc1ccccc1)NCc1ccco1	-19%	-3	?	2	21%	?
O=c1c2ccccc2oc2cc(-c3ccc4cc[nH]c4c3)ccc12	/	/	/	/	1%	/
Cc1cc(C)n2nc(C(=O)Nc3nccs3)nc2n1	98%	84*	29%[5.75 µM]	23*	1%	-2%
COc1cccc(NC(=O)Nc2ccccc2SC)c1	30%	84*	4%	37*	-2%	-10%
O=C(NC1(C(F)(F)F)NC(=O)N(Cc2cccnc2)C1=O)c1ccccc1 (stereo not drawn)	7%	-9	13%	1	0%	4%
Cc1cc(/C=N/n2cnnc2)c(C)n1-c1ccc(OCc2ccccc2F)cc1	?	25	18%	26*	-28%	-97%
CN1C2CCC1CC(OC(c1ccccc1)c1ccccc1)C2 (stereo not drawn)	12µM*	-8	9.5µM*!	-3	1%	-4%
O=C(CSc1ccccn1)Nc1nc2ccc(Br)cc2s1	-6%	38	?	25*	-13%	-5%
COc1ccc(C(=O)N=C2SC3CS(=O)(=O)CC3N2c2ccc(N(C)C)cc2)cc1OC (stereo not drawn)	-22%	9	9.3µM*	11	0%	18%
Cc1nc(N)sc1N=Nc1ccc(Br)cc1	/	127*	141%	65*	-29%	-48%
CCC(C)[C@H](NC(=O)N1CC(=O)Nc2ccccc21)C(=O)N[C@H](C(=O)O)c1ccccc1 (stereo partly drawn)	0%	-1	6%	13	2%	-3%
O=C1/C(=C/c2ccc(O)cc2)CCc2ccc([N+](=O)[O-])cc21	25%	29	14%	-1	6%	-9%
CC(=O)Nc1cccc(NC(=O)c2ccco2)c1	26%	14	?	-2	0%	0%
CCCc1cc(C(=O)NCCc2ccccc2)no1	186%	87*	-17%	53*	-7%	-18%

From PubChem
